Several values for one entry are separate records, joined by “and”; a condition that tells them apart may be missing. Identical values can stand only once. The panel holds about 83,000 compounds, 20% with a hit somewhere; the sample as a whole holds those more often.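 The test compound was applied at a single concentration to cells in 96-well plates for 48 hours, and percent growth was recorded.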 Activity calls are given as the source filed them. The calls were made as follows: active = growth percent below 10; inactive = the rest.

In this assay the test system is MDA-MB-468 breast. The assay is described as follows: NCI-60 one-dose screen, 48 h (100 = growth as untreated, 0 = no growth, -100 = all killed). The conditions noted are these: 10 µM unless noted.
`O=C(CN1CCN(c2cc3c(cc2F)c(=O)c(C(=O)O)cn3C2CC2)CC1)Nc1cc(=O)[nH]c(=O)[nH]1`: the growth was 89.7% (inactive). With `O=C(OCC1CC2(Cl)C(Cl)=C(Cl)C1(Cl)C2(Cl)Cl)C1C(C(=O)OCC2CC3(Cl)C(Cl)=C(Cl)C2(Cl)C3(Cl)Cl)C2(Cl)C(Cl)=C(Cl)C1(Cl)C2(Cl)Cl` (stereo not given), the growth was 107% (inactive).

Take `O=C(Nc1cccc(-n2ccc3c(NC(=O)c4ccccc4)nccc32)c1)c1ccc(Cl)c(C(F)(F)F)c1`: the growth is -86.9% (active) and 85.1% (inactive). To `CCOC(=O)c1cnc2sc(-c3ccc(OC)cc3)nc2c1Cl` belongs 90.4% (inactive); to `CCCCCCC(C(=O)OCC)(C(=O)OCC)C1CCCCCC1`, 112% (inactive). Take `CCn1c(Sc2nnc(NC(=O)CSC(=S)N3CCCCC3)s2)nc2c1c(=O)n(C)c(=O)n2C`: the growth was 98.7% (inactive).

Turning to `O=S(=O)(NCCCNc1nccc(-c2c(-c3ccc(O)cc3)nc3sccn23)n1)c1ccc(F)cc1`, the growth is -19.2% (active). For `CCCCN(C(=O)CC)c1ccccc1` the value was 106% (inactive); for `COc1ccc(Cn2cc3c(c2-c2cc(OC)c(OC)c(OC)c2)CCc2cnoc2-3)cc1[N+](=O)[O-]`, -1.72% (active); for `CCC(C)(C)c1ccc(Nc2ccc(Nc3ccc(C(C)(C)CC)cc3)cc2)cc1`, 101% (inactive). For `CCCCN(CCCC)CCCCCCCCCCO` the value was 99.8% (inactive); for `CCOc1ccccc1/C=N\N=C(N/N=C/c1ccccc1OCC)N/N=C/c1ccccc1OCC`, -30.4% (active); for `C=C(CNCCO)[C@@H]1CC[C@]2(CO)CC[C@]3(C)[C@H](CC[C@@H]4[C@@]5(C)CCC(N)C(C)(C)[C@@H]5CC[C@]43C)[C@@H]12` (stereo not given in full), -40.9% (active).

On to `Cc1nc(-n2[nH]c(=O)ccc2=O)sc1N=Nc1ccccc1`, for which the growth is 93.8% (inactive). Consider `CC(C)OC(=O)OCOP(=O)(OCOC(=O)OC(C)C)C1CCCN(O)C1=O` (stereo not given), for which the growth is 36.3% (inactive). For `Cc1ccc(S(=O)(=O)NCCCNc2nccc(-c3c(-c4ccccc4)nc4sccn34)n2)cc1` the value was 53.8% (inactive).

Turning to `Cc1cc(C(=O)Nc2ncc(Cc3cccc(C(F)(F)F)c3)s2)c2ccccc2n1`, the growth is 1.69% (active). On to `COc1ccc(-c2nnc(N3CCN(C(=O)CN4CCN(c5ccccc5)CC4)CC3)nc2-c2ccc(OC)cc2)cc1`, for which the growth was 41.4% (inactive). To `Clc1ccc2nc3nc4ccc[nH]c4cc3c2c1` belongs -31.5% (active); to `Cc1cc(C)c(/C=C2\C(=O)Nc3ccc(NC(=O)CCCCCCC(=O)NO)cc32)[nH]1`, 13% (inactive). To `O=C(NN1C(=O)CSC1c1cccc([N+](=O)[O-])c1)c1ccc(NC(=O)c2ccccn2)cc1` (stereo not given) belongs 98.8% (inactive); to `CCc1cc(O)ccc1Nc1cc(-c2ccc(-n3cccn3)cc2)[nH]n1`, 58.8% (inactive). For `COc1cc(/C=C2\CN(C(=O)CCN3CCC(=NO)CC3)C/C(=C\c3cc(OC)c(OC)c(OC)c3)C2=O)cc(OC)c1OC` the value was -41.2% (active); for `COc1ccc2c(c1)[nH]c(=O)c1c3cc(C)c(C)cc3cn21`, 7.03% (active); for `Oc1ccc(CN2CCC(N3CCOCC3)CC2)c2cccnc12`, 36.6% (inactive).

The record behind these values is PubChem BioAssay (NCI).
